In PubChem BioAssay (Tox21):
Records with an inconclusive call do not appear. Active and inactive are the calls of the source. Unless noted, the call rests on the fitted dose curve; in most records, active means well fitted curve in the direction sought with a large enough effect in the repeat runs; inconclusive means weak or mixed curves; inactive means no such curve, though single readings can be large; an effect the other way counts as inactive or inconclusive.

What was measured:
[1] = target: Thyrotropin receptor (Homo sapiens) (UniProt P16473); assay: qHTS assay to identify small molecule agonists of the thyroid stimulating hormone receptor (TSHR) signaling pathway (AID 1224843; calls by dose curve; further: nearly all actives have a fitted effect of over 45% in size)
Chain of Thyrotropin receptor (Homo sapiens) (P16473 whole entry, looked up): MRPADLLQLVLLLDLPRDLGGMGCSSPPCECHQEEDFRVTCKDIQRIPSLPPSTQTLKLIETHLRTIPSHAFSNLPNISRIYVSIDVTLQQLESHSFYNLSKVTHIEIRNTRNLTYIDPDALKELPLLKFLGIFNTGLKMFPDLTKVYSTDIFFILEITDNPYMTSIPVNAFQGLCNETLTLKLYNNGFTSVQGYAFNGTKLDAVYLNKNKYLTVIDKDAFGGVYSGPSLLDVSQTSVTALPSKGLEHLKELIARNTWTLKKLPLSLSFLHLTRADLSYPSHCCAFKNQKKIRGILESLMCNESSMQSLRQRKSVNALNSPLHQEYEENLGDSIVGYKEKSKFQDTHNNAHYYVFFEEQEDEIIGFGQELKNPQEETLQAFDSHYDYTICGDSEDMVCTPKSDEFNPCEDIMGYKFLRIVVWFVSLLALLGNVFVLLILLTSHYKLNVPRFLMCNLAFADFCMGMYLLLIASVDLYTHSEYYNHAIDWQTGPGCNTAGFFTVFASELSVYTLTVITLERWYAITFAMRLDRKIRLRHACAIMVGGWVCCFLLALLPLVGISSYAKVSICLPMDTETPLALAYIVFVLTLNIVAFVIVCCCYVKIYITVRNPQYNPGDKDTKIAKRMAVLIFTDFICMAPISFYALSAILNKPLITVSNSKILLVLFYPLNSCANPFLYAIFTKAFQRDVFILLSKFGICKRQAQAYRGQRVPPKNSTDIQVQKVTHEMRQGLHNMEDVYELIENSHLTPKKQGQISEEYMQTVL
In short: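 HEK293/TSHR, 800 cells/well; cpd 30 min RT; add cAMP-d2 + anti-cAMP-cryptate, 1 h RT; fluorescence read on plate reader. 15-pt titration, n=3.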

[2] = qHTS assay to identify small molecule agonists of the hypoxia (HIF-1) signaling pathway - cell viability counter screen (AID 1224844; calls by dose curve; further: nearly all actives have a fitted effect of over 50% in size)
In short: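 HRE-bla ME-180; 0.5% dFBS; cpd 17 h, 37C, 5% CO2; CellTiter-Glo lum., 30 min RT, post-FRET read, same wells.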

[3] = qHTS assay to identify small molecule agonists of H2AX - cell viability counter screen (AID 1224847; calls by dose curve; further: top concentration of the series differs between compounds; nearly all actives have a fitted effect of over 30% in size)
In short: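 Viability of CHO-K1 (wild type) cells after 3 hr compound exposure was measured by CellTiter-Glo luminescence.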

[4] = qHTS assay to identify small molecule antagonists of the estrogen related receptor (ERR) signaling pathway from Tox21 library (AID 1224848); further: nearly all actives have a fitted effect of over 50% in size; further: potency means the concentration at half of the fitted maximal effect
In short: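 Compounds dissolved in DMSO are pin-transferred onto ERR reporter cells (2,000 per well) that have settled for 6 h at 37 C. Plates then incubate 18 h at 37 C before ONE-Glo luciferase reagent and a luminescence read 30 min later.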

[5] = qHTS assay to identify small molecule agonists of the estrogen related receptor (ERR) signaling pathway from Tox21 library (AID 1224849; calls by dose curve; further: nearly all actives have a fitted effect of over 15% in size); conditions: ERR reporter cell line, ONE-Glo luciferase, 18 h; at 92.4 µM (top of the series) unless noted
In short: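 Tox21 compounds tested for ERR agonism in an NTP reporter cell line: 18 h treatment at 37 C, then ONE-Glo luminescence.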

[6] = qHTS RealTime-Glo MT Cell Viability Assay in HepG2 cells - 24 hour (AID 1224867); further: nearly all actives have a fitted effect of over 50% in size; further: potency means the concentration at half of the fitted maximal effect
In short: (§1)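 HepG2 cells (600/well) were dispensed with RealTime-Glo reagents, incubated 5 h at 37 °C, then treated with compounds in DMSO for up to 40 h. Nonlytic NanoLuc luminescence reflecting viable cells was read at each stated time point.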

[7] = A CellTox Green Cytotoxicity Assay to monitor cytotoxicity in HEK293 cells - 0 hour (AID 1224869); further: nearly all actives have a fitted effect of over 50% in size
In short: (§2)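 Tox21 screen in HEK293: membrane-impermeant cyanine dye fluoresces on binding dead-cell DNA; compound pinned 5 h post-seeding, plates held at 37 C, signal read repeatedly through 40 h.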

[8] = qHTS RealTime-Glo MT Cell Viability Assay in HepG2 cells - 8 hour (AID 1224873); further: nearly all actives have a fitted effect of over 55% in size
In short: (§3)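 HepG2 cells (600/well) mixed with RealTime-Glo MT reagent, settled 5 h at 37 C/5% CO2 before compound addition. Nonlytic NanoLuc luminescence from viable-cell prosubstrate reduction read repeatedly during 40 h treatment at 37 C.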

[9] = qHTS RealTime-Glo MT Cell Viability Assay in HEK293 cells - 40 hour (AID 1224874); conditions: RealTime-Glo luminescence; max response: stronger effect = lower value; further: nearly all actives have a fitted effect of over 50% in size
In short: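 HEK293 + NanoLuc + prosubstrate, 600 cells/well; 5 h, 37 C/5% CO2; compound 23 nL in DMSO by pintool; 37 C; luminescence read at 0, 8, 16, 24, 32 and 40 h time points.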

[10] = A CellTox Green Cytotoxicity Assay to monitor cytotoxicity in HEK293 cells - 24 hour (AID 1224875); further: nearly all actives have a fitted effect of over 45% in size
In short: as §2

[11] = A CellTox Green Cytotoxicity Assay to monitor cytotoxicity in HepG2 cells - 16 hour (AID 1224876); further: nearly all actives have a fitted effect of over 45% in size
In short: (§4)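 Measurements at 0, 8, 16, 24, 32 and 40 h of treatment captured CellTox Green fluorescence in HepG2 cells that had been co-plated with reagent and preincubated 5 h at 37 C/5% CO2.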

[12] = qHTS RealTime-Glo MT Cell Viability Assay in HepG2 cells - 32 hour (AID 1224877); further: nearly all actives have a fitted effect of over 55% in size; further: potency means the concentration at half of the fitted maximal effect
In short: as §1

[13] = A CellTox Green Cytotoxicity Assay to monitor cytotoxicity in HepG2 cells - 40 hour (AID 1224879); further: nearly all actives have a fitted effect of over 40% in size; further: potency means the concentration at half of the fitted maximal effect
In short: as §4

[14] = qHTS assay to identify small molecule agonists of H2AX (AID 1224845; active means well fitted activation curve with a large enough effect in the signal ratio in the repeat runs, not every such curve was filed as active; the % refers to the signal ratio)
In short: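 Wild-type CHO-K1 cells, plated overnight, exposed 3hr at 37C to 15 concentrations (0.76% DMSO final). Lysed, then HTRF anti-pH2AX (S139) cryptate and anti-H2AX-d2 antibodies, 24 hr room temperature; 665/620 nm emission read.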

[15] = qHTS assay to identify small molecule agonists of the hypoxia (HIF-1) signaling pathway (AID 1224846; active means well fitted activation curve with a large enough effect in the signal ratio in the repeat runs, not every such curve was filed as active; the % refers to the signal ratio)
In short: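 Reporter induction in HRE-bla ME-180 cells is taken as agonism: cells sit 5 hrs after plating, receive compounds or DMSO only, incubate 17 hrs at 37C under 5% CO2, and are loaded with CCF4-AM for beta-lactamase FRET measurement.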

[16] = qHTS RealTime-Glo MT Cell Viability Assay in HepG2 cells - 40 hour (AID 1224870); further: nearly all actives have a fitted effect of over 50% in size
In short: as §3

[17] = qHTS RealTime-Glo MT Cell Viability Assay in HEK293 cells - 16 hour (AID 1224872); further: nearly all actives have a fitted effect of over 50% in size; further: potency means the concentration at half of the fitted maximal effect
In short: (§5)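 HEK293 cells seeded with NanoLuc/prosubstrate reagent, rested 5 h at 37 C, then dosed and kept at 37 C up to 40 h. Nonlytic real-time luminescence from viable cells read at 0, 8, 16, 24, 32 and 40 h.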

[18] = A CellTox Green Cytotoxicity Assay to monitor cytotoxicity in HepG2 cells - 24 hour (AID 1224878); further: nearly all actives have a fitted effect of over 45% in size; further: potency means the concentration at half of the fitted maximal effect
In short: as §4

[19] = qHTS RealTime-Glo MT Cell Viability Assay in HEK293 cells - 32 hour (AID 1224868)
In short: as §5

[20] = A CellTox Green Cytotoxicity Assay to monitor cytotoxicity in HEK293 cells - 40 hour (AID 1224871); further: nearly all actives have a fitted effect of over 45% in size
In short: as §2
On the % scale 0 is the no-effect control and ±100 the full control effect.

CCCCNc1ccc(C(=O)OCCN(CC)CC)cc1
inactive: Potency [1] | Potency [2] | Potency [3] | Potency [4] | activity change, positive = activation [5] -11.3% [at 42.5 µM] | Potency [6] | Potency [7] | outcome [8] | max response [9] -22.9% | Potency [10] | Potency [11] | Potency [12] | Potency [13]

CC1=C2[C@H](/C=C(\C)C(=O)O)CC[C@@H](C)[C@H]2CC1
active: Potency [4] 56.5 µM | Potency [17] 36 µM
inactive: Potency [1] | Potency [14] | outcome [15] | Potency [3] | activity change, positive = activation [5] -46% | Potency [6] | Potency [16] | outcome [8] | Potency [11] | Potency [12] | Potency [18] | Potency [13]

OCCN(CCO)c1ccccc1
inactive: Potency [2] | Potency [14] | outcome [15] | Potency [3] | Potency [6] | Potency [19] | Potency [7] | Potency [16] | Potency [20] | Potency [17] | outcome [8] | max response [9] 1.89% | Potency [10] | Potency [11] | Potency [12] | Potency [13]

CCOC(=O)CS
inactive: Potency [1] | Potency [14] | Potency [3] | activity change, positive = activation [5] -14.3% | Potency [6] | Potency [19] | Potency [16] | Potency [17] | outcome [8] | max response [9] -5.88% | Potency [10] | Potency [11] | Potency [12] | Potency [13]

ClC(Cl)Cl
inactive: Potency [1] | Potency [3] | Potency [4] | activity change, positive = activation [5] -1.48% | Potency [6] | Potency [19] | Potency [7] | Potency [16] | Potency [17] | outcome [8] | max response [9] 6.53% | Potency [10] | Potency [11] | Potency [12] | Potency [18] | Potency [13]

O=C1CCCCCCCCCCC(=O)OCCO1
inactive: Potency [1] | Potency [2] | Potency [6] | Potency [19] | Potency [7] | Potency [16] | outcome [8] | max response [9] -13.7% | Potency [11] | Potency [12]
active: Potency [18] 21.9 µM | Potency [13] 24.5 µM

ICCc1ccccc1
inactive: Potency [1] | Potency [3] | activity change, positive = activation [5] -17.9% | Potency [19] | Potency [7] | Potency [17] | outcome [8] | max response [9] 22.5% | Potency [11] | Potency [13]
active: Potency [6] 19.1 µM | Potency [12] 12.1 µM

CC(C)(C)C1CCCCC1=O (stereo not given)
inactive: Potency [2] | Potency [14] | outcome [15] | Potency [3] | Potency [6] | Potency [19] | Potency [7] | Potency [16] | Potency [20] | Potency [17] | outcome [8] | max response [9] 10.3% | Potency [10] | Potency [11] | Potency [12] | Potency [18] | Potency [13]

O=C1CCCCC1C1CCCCC1 (stereo not given)
inactive: Potency [1] | Potency [14] | outcome [15] | Potency [3] | Potency [6] | Potency [19] | Potency [7] | Potency [20] | Potency [17] | outcome [8] | max response [9] 11.8% | Potency [10] | Potency [11] | Potency [12] | Potency [18] | Potency [13]
